This passage reports Potency, outcome and max activation results from PubChem BioAssay (Tox21).

Values joined by “and” are separate entries in the source; they are usually repeats but may differ in a detail not shown here. Identical values can stand only once. Results filed as inconclusive are left out. Where a structure was tested more than once in an assay, its records may differ in their call. Active and inactive are the calls of the source. Unless noted, calls come from the whole dose curve; as a rule, active = well fitted curve in the direction sought with a large enough effect in the repeat runs; inconclusive = weak or mixed curves; inactive = no such curve, though single readings can be large; an effect the other way counts as inactive or inconclusive.

The nature of assay [1]: qHTS assay to identify small molecule agonists of the progesterone receptor (PR) signaling pathway - cell viability counter screen (AID 1346799; calls by dose curve; note: nearly all actives have a fitted effect of over 45% in size). In a few lines: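 Luminescence from CellTiter-Glo, added after the beta-lactamase FRET read in the same wells, gave cytotoxicity in PR-UAS-bla HEK293T cells treated with compounds for 16 hr at 37C.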
The nature of assay [2]: qHTS assay to identify small molecule antagonists of the TGF-beta/Smad signaling pathway - cell viability counter screen (AID 1346824). Note: nearly all actives have a fitted effect of over 50% in size. In a few lines: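 SBE-bla HEK 293T cells, incubated overnight, then compound plus 0.25 ng/mL TGF-beta1 (stock added) for 5 hr at 37 C. Viability was read in the same wells by CellTiter-Glo luminescence after 30 min at room temperature.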

Assay [3] can be described thus: qHTS assay to identify small molecule agonists of the TGF-beta/Smad signaling pathway - cell viability counter screen (AID 1346829). Note: nearly all actives have a fitted effect of over 45% in size. Note: potency is the fitted concentration of half-maximal effect. The method in brief:
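SBE-bla HEK 293T cells plated overnight, compound exposure 5 hr at 37 C. Viability read in the same wells by CellTiter-Glo luminescence after 30 min at room temperature, following the beta-lactamase read.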
(qHTS replaces the single test concentration by a dilution series.)

The target of assay [4] is Thyrotropin-releasing hormone receptor (Homo sapiens) (UniProt P34981). Description: qHTS assay to identify small molecule antagonists of the thyrotropin-releasing hormone receptor (TRHR) signaling pathway (AID 1346877; active = well fitted inhibition curve with a large enough effect in the repeat runs, not every such curve was filed as active; note: series mostly up to about 51 µM). The method in brief: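 Overnight-plated (18 h, 37 °C) HEK293 cells expressing TRHR were dye-loaded 2 h, treated with compound, then stimulated with TRH at 1 nM final. Fluorescence intensity was captured every second for 3 min.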

Assay [5] has the same target. Description: qHTS assay to identify small molecule agonists of the thyrotropin-releasing hormone receptor (TRHR) signaling pathway (AID 1346891; calls by dose curve; note: series mostly up to about 58 µM). The method in brief:
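Intracellular calcium rise, read as fluorescence every second for 3 min, served as the agonist signal in dye-loaded HEK293 cells expressing TRHR; each compound ran at 15 concentrations in triplicate.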

The nature of assay [6]: Human pregnane X receptor (PXR) small molecule agonists, qHTS cell viability counter screen (AID 1346977). Note: nearly all actives have a fitted effect of over 50% in size. In a few lines:
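PXR-Luc HepG2, 2,000 cells/well, 5% charcoal-stripped FBS; 5hr settle; cpd 24hr, 37C/5% CO2; CellTiter-Fluor at 23hr, read 1hr later (fluorescence).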

Assay [7] in a line: Caspase-3/7 induction in CHO-K1 cells by small molecules, qHTS cell viability counter screen (AID 1346979). Note: nearly all actives have a fitted effect of over 35% in size. Note: potency is the fitted concentration of half-maximal effect. The method in brief: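 Cells (CHO-K1, wild type) are plated at 1,500 per well and incubated 5hr. Test compounds in DMSO are then pinned in, followed by 16hr at 37C and 5% CO2. Viability is read by CellTiter-Fluor fluorescence after 1hr.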
Assay [8] can be described thus: Caspase-3/7 induction in CHO-K1 cells by small molecules, qHTS assay (AID 1346980). Note: nearly all actives have a fitted effect of over 15% in size. The method in brief: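 Wild-type CHO-K1 cells exposed to compounds for 17hr at 37 C, 5% CO2. Caspase-3/7 activity then measured by Caspase-Glo 3/7 luminescence after 30min at room temperature.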
The nature of assay [9]: Caspase-3/7 induction in HepG2 cells by small molecules, qHTS cell viability counter screen (AID 1346981). Note: series mostly up to about 92 µM; nearly all actives have a fitted effect of over 30% in size. The method in brief:
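Treatment of HepG2 cells with DMSO-delivered compounds ran 16 hr at 37 C following a 5-hr pre-incubation of 2,000 cells/well. CellTiter-Fluor fluorescence, read after 1 hr, served as the viability measure in a qHTS format.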

Assay [10] concerns the target Nuclear receptor subfamily 1 group I member 2 (Homo sapiens) (UniProt O75469). Briefly: Human pregnane X receptor (PXR) small molecule agonists, qHTS assay (AID 1346982). Note: nearly all actives have a fitted effect of over 35% in size. Note: potency is the fitted concentration of half-maximal effect. The method in brief: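 Stable HepG2 line reporting PXR-mediated CYP3A4 expression via luciferase. Treatment: 24 hr with compounds in DMSO at 37 C. Detection: ONE-Glo luminescence.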
For assay [11], the target named is Cytochrome P450 2D6 (Homo sapiens) (UniProt P10635). Description: Cytochrome P450 Family 2 Subfamily D Member 6 (CYP2D6) small molecule antagonists: luciferase reporter qHTS assay (AID 1671196). Note: series mostly up to about 120 µM; nearly all actives have a fitted effect of over 50% in size. The method in brief:
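Chemicals tested for interference with CYP2D6 activity; proluciferin substrate, NADPH regeneration, 1 h at room temperature, luminescent detection.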

For assay [12], the target named is Cytochrome P450 2C19 (Homo sapiens) (UniProt P33261). Description: Cytochrome P450 Family 2 Subfamily C Member 19 (CYP2C19) small molecule antagonists: luciferase reporter qHTS assay (AID 1671197). Note: nearly all actives have a fitted effect of over 65% in size. Note: potency is the fitted concentration of half-maximal effect. In a few lines:
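P450-Glo CYP2C19 system: enzyme-substrate mix with compound 10 min at room temperature, then NADPH regeneration solution, 1 h at 37C. Proluciferin-to-luciferin conversion detected by luminescence after 20 min with detection reagent; ketoconazole as positive control.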
In general terms: In a reporter assay the amount or activity of a reporter protein is the signal.

The target of assay [13] is Cytochrome P450 1A2 (Homo sapiens) (UniProt P05177). Briefly: Cytochrome P450 Family 1 Subfamily A Member 2 (CYP1A2) small molecule antagonists: luciferase reporter qHTS assay (AID 1671199). Note: nearly all actives have a fitted effect of over 50% in size. Note: potency is the fitted concentration of half-maximal effect. In a few lines: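 Read-out is luminescence from luciferin detection reagent (20 min) proportional to CYP1A2 activity; compounds in DMSO preincubated 10 min with enzyme and proluciferin substrate, then NADPH regeneration solution, 1 h, room temperature.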

Assay [14] deals with Voltage-gated inwardly rectifying potassium channel KCNH2 (Homo sapiens) (UniProt Q12809). Description: Human Ether-a-go-go-Related Gene (hERG) channel small molecule antagonists: fluorescence cell-based qHTS assay (AID 1671200). In a few lines:
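Channel function was assessed by thallium flux. Cells seeded the previous day and kept at 37 C took up FluxOR II dye over 1 h in the dark at room temperature, then sat another 10 min before stimulation.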

Assay [15] concerns the target Cytochrome P450 3A4 (Homo sapiens) (UniProt P08684). Description: Cytochrome P450 Family 3 Subfamily A Member 4 (CYP3A4) small molecule antagonists: luciferase reporter qHTS assay (AID 1671201). In a few lines: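 Compounds in DMSO were pin-transferred onto CYP3A4 enzyme-substrate mix and held 10 min at room temperature. NADPH regenerating solution started the reaction for 1 h; luciferin detection reagent stopped it, and luminescence was read after 20 min.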

For assay [16], the target named is Cytochrome P450 2C9 (Homo sapiens) (UniProt P11712). Briefly: Cytochrome P450 Family 2 Subfamily C Member 9 (CYP2C9) small molecule antagonists: luciferase reporter qHTS assay (AID 1671198). Note: nearly all actives have a fitted effect of over 50% in size. Note: potency is the fitted concentration of half-maximal effect. The method in brief:
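P450-Glo proluciferin substrate with CYP2C9 enzyme; 10 min RT preincubation, then NADPH regeneration 1 h at 37C; luciferin detection reagent 20 min RT, luminescence in relative luminescence units.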

A short description of assay [17]: Caspase-3/7 induction in HepG2 cells by small molecules, qHTS assay (AID 1346978). Note: nearly all actives have a fitted effect of over 15% in size. The method in brief:
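Wild-type HepG2 cells, 2,000/well, settled 5 hr at 37 C and 5% CO2, then compound-treated for 17 hr; caspase-3/7 activity read by luminescent Caspase-Glo 3/7 after 30 min at room temperature.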

Assay [18] has as its target Nuclear receptor subfamily 1 group I member 2 (Rattus norvegicus) (UniProt Q9R1A7). Briefly: Rat pregnane X receptor (rPXR) activation by small molecules, qHTS assay (AID 1346983). Note: nearly all actives have a fitted effect of over 20% in size. The following applies: rPXR luciferase reporter cells, One-Glo luminescence, 24 h; max activation: stronger effect = higher value. The method in brief: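 Cell-based rPXR activation assay: rPXR cells, 2,000 per well, rested 5hr at 37 C, then exposed to compounds in DMSO for 24 hr at 37 C. Luciferase activity read by One-Glo luminescence after 30 min at room temperature.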

Assay [19] in a line: qHTS assay to identify small molecule agonists of the TGF-beta/Smad signaling pathway (AID 1346859; active = well fitted activation curve with a large enough effect in the signal ratio in the repeat runs, not every such curve was filed as active; the % refers to the signal ratio; note: series mostly up to about 77 µM). In a few lines:
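SBE-bla HEK 293T, 4,000 cells/well, plated o/n; cpd in DMSO, 5 hr, 37 C/5% CO2; B/G FRET substrate 2 hr RT; ex 405, em 460/530 nm.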
% is set by controls: 0 for no effect and ±100 for the full control effect.

Sequence of Cytochrome P450 1A2 (Homo sapiens) (P05177 whole entry, looked up): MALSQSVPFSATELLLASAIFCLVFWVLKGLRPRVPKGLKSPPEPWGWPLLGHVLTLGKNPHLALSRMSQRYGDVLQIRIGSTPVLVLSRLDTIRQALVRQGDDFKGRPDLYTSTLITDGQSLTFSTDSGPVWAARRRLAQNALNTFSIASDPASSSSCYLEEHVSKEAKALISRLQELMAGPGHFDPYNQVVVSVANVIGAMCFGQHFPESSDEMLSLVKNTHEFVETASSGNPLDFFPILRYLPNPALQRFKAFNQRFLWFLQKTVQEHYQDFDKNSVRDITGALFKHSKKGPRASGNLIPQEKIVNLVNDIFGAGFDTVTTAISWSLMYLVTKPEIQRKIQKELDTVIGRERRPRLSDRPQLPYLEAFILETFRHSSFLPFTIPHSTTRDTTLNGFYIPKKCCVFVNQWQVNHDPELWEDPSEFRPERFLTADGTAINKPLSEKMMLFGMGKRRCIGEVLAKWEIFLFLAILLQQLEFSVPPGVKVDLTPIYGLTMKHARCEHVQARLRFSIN
Sequence of Voltage-gated inwardly rectifying potassium channel KCNH2 (Homo sapiens) (Q12809 whole entry, looked up): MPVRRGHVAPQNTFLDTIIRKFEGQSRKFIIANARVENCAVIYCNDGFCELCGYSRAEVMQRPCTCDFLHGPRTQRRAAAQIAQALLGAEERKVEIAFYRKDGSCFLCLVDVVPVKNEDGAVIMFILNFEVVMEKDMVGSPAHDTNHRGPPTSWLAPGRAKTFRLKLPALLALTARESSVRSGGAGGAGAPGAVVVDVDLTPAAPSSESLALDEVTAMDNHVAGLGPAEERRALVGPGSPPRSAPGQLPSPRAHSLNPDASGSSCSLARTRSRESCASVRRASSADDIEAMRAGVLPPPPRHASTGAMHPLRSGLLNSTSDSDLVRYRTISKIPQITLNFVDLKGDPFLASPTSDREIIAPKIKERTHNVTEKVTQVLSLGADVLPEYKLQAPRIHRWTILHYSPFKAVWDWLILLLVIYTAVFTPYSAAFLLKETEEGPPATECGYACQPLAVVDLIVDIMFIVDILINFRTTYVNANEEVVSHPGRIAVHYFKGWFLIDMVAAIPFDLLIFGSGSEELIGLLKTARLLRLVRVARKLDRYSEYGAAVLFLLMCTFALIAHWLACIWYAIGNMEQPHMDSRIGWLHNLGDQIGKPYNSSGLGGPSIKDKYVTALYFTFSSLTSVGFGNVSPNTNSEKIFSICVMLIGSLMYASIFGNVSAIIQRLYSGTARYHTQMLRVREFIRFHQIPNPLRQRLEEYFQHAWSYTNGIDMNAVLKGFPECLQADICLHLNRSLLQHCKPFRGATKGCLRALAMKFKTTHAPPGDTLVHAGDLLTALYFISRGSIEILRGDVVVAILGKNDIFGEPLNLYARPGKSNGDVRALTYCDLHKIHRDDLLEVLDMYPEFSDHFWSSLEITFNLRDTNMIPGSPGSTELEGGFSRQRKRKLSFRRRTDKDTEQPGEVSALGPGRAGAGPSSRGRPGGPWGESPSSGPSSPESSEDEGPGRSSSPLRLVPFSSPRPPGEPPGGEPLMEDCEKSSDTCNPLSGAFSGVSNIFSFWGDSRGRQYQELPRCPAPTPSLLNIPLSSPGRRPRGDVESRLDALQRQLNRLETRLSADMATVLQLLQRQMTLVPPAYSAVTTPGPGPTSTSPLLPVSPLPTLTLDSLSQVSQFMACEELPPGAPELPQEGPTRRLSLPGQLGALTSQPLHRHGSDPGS
Sequence of Thyrotropin-releasing hormone receptor (Homo sapiens) (P34981 whole entry, looked up): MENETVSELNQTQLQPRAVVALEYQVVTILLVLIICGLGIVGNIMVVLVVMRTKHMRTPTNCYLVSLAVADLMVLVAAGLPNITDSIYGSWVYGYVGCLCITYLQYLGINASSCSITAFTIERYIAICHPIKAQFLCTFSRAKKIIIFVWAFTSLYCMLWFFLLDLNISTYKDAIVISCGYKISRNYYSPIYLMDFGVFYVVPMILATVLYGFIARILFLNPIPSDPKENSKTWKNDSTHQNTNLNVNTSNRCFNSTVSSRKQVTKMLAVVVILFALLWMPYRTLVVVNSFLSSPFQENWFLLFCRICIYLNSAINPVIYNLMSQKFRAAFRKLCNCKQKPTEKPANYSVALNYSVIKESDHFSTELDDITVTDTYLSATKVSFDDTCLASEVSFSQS
Sequence of Nuclear receptor subfamily 1 group I member 2 (Homo sapiens) (O75469 whole entry, looked up): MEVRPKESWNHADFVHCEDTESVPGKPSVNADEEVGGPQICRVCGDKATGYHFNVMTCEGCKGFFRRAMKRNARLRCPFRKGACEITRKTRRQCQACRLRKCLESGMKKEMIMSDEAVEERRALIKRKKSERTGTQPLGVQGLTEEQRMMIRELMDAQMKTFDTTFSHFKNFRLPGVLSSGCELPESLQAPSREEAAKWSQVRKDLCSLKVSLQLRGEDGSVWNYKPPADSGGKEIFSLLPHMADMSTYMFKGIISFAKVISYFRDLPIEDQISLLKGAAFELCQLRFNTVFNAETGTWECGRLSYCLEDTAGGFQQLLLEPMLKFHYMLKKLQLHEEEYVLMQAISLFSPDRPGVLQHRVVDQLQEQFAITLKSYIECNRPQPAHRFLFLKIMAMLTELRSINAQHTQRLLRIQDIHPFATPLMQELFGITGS
Sequence of Cytochrome P450 2C19 (Homo sapiens) (P33261 whole entry, looked up): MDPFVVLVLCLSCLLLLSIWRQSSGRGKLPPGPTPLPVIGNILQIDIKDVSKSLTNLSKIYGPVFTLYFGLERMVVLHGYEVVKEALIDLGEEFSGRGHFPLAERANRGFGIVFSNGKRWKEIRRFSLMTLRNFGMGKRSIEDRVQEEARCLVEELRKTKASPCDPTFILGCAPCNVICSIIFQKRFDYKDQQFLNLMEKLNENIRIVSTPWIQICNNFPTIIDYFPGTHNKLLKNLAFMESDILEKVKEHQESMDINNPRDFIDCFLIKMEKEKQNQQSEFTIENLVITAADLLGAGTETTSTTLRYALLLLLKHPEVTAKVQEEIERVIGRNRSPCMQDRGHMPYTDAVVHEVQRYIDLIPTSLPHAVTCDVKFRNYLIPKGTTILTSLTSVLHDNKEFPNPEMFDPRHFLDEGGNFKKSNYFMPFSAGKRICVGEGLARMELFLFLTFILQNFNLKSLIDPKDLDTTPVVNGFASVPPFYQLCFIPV
Sequence of Cytochrome P450 2D6 (Homo sapiens) (P10635 whole entry, looked up): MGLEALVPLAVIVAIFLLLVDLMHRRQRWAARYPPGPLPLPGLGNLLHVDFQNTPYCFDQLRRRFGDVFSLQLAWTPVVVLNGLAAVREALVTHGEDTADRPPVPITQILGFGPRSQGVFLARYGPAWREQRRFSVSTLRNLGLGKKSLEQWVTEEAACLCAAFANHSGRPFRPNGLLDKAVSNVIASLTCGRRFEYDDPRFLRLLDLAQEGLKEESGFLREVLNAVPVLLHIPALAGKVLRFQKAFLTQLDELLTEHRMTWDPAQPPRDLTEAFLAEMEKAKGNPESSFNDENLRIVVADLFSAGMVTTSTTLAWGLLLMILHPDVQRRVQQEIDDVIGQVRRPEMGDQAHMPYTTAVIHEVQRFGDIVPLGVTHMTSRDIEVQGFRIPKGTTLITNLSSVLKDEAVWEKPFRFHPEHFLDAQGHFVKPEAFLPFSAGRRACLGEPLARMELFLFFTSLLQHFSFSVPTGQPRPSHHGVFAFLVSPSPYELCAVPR
Sequence of Cytochrome P450 2C9 (Homo sapiens) (P11712 whole entry, looked up): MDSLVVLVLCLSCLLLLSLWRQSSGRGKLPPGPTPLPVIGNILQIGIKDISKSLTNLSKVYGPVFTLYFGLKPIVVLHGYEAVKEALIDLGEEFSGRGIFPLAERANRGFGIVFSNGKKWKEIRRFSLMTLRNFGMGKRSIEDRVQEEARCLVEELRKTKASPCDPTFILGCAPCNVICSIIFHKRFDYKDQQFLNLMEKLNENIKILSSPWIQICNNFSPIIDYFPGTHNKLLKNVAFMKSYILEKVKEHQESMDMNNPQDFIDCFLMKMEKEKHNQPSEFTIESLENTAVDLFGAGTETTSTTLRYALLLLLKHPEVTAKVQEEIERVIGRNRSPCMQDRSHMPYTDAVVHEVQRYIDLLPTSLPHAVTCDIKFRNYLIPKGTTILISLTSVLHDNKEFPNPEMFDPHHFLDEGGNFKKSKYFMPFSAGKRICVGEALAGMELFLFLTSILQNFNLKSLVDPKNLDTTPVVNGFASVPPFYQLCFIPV
Sequence of Cytochrome P450 3A4 (Homo sapiens) (P08684 whole entry, looked up): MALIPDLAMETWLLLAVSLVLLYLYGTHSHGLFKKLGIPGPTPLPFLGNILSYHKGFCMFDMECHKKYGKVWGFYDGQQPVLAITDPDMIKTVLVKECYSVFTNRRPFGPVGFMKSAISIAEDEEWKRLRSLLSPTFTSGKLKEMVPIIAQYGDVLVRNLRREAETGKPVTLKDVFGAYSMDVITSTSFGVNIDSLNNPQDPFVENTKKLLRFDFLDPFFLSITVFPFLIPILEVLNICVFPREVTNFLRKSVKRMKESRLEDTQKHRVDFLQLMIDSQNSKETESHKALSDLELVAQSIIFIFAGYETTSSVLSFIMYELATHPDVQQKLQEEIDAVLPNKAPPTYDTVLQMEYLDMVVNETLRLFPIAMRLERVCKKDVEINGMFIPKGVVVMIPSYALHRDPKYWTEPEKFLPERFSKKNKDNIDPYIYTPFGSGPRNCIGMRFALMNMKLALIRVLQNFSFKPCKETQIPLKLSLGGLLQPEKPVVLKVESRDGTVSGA
Sequence of Nuclear receptor subfamily 1 group I member 2 (Rattus norvegicus) (Q9R1A7 whole entry, looked up): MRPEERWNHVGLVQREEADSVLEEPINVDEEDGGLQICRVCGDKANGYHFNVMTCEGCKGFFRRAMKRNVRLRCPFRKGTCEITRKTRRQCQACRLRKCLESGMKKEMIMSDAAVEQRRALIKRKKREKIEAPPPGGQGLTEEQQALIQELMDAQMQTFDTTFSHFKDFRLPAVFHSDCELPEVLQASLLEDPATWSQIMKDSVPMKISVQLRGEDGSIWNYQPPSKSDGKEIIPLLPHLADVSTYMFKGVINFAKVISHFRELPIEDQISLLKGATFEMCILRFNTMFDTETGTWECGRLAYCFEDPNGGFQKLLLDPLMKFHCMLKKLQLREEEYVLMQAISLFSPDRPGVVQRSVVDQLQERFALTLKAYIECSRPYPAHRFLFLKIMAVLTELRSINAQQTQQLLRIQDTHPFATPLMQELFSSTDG

For the compound `CCCCCC1=CCCC1=O`, the Potency entry in [1], in [2], in assay [3], in [4], in [6] and in assay [7] was “inactive” each time. The Potency result in assay [9], in [11], in [13] and in [15] was “inactive” throughout. Moreover, the call in assay [5], in assay [8] and in assay [14] was inactive. The Potency in assay [10] was 62.4 µM (active) and inactive; in assay [12], 20.4 µM (active) and inactive.
For `COc1ccc(Cl)cc1C(=O)NCCc1ccc(S(=O)(=O)NC(=O)NC2CCCCC2)cc1`, the Potency result in [1], in assay [2], in assay [3], in assay [4], in assay [6] and in assay [9] was “inactive” each time. Further, the Potency entry in assay [12] and in [13] was “inactive” throughout. The compound was classed as inactive in assay [5] and in assay [8].
For the compound `C[Si](O[Si](C)(C)C)O[Si](C)(C)C`, the Potency entry in assay [1], in assay [2], in assay [3], in assay [4], in assay [6] and in assay [7] was “inactive” throughout. In addition, the Potency entry in assay [9], in [10], in [11], in assay [12], in [16] and in assay [13] was “inactive” throughout. The Potency result in [15] is “inactive”. Moreover, the compound was called inactive in assay [5], in assay [8] and in assay [14].
For `N[C@@H](Cc1cc(I)c(Oc2cc(I)c(O)c(I)c2)c(I)c1)C(=O)O`, the Potency result in [2], in [3], in assay [6], in [17], in assay [9] and in assay [11] was “inactive” each time. In addition, the Potency entry in assay [12] and in assay [15] was “inactive” in each case. Also, the compound was classed as inactive in assay [8] and in assay [14]. Besides, in [18], the max activation was -0.369% (inactive).
Take `CC1=C(C)S(=O)(=O)CCS1(=O)=O`: the Potency result in assay [1], in [2], in assay [3], in assay [4], in assay [17] and in [10] was “inactive” throughout. Further, the Potency entry in [16] and in [13] was “inactive” each time. Further, the compound was classed as inactive in [5], in assay [8] and in assay [14]. Further, the Potency in assay [12] is 69.7 µM (active) and inactive.
As to `CCCCCCCCCCCCCCCO`, the Potency result in assay [1], in assay [6], in assay [17], in [9], in assay [10] and in assay [15] was “inactive” in each case. Also, the Potency is 24.8 µM (active) and inactive in assay [3]; 24.5 µM (active) and inactive in assay [7]; 35.9 µM (active) and 39.9 µM (active) in assay [12]; 40.3 µM (active) in assay [16]; 71.6 µM (active) in [13]. Also, the compound was called inactive in assay [19], in [8] and in assay [14].
As to `ON=C1CCCCC1`, the Potency entry in [1], in assay [2], in assay [3], in assay [6], in assay [7] and in [9] was “inactive” throughout. Besides, the Potency entry in assay [10], in assay [11], in assay [16] and in [15] was “inactive” throughout. The result in [8] and in [14] was inactive. Moreover, the Potency in [12] was 32 µM (active) and inactive; in assay [13], 32 µM (active) and inactive.
Turning to `Cc1cccc(O)c1`, the Potency result in assay [1], in [2], in assay [3], in assay [6], in assay [17] and in assay [9] was “inactive” throughout. Also, the Potency entry in [10], in [11], in assay [12] and in assay [16] was “inactive” in each case. In addition, the compound was called inactive in assay [8] and in assay [14].
